Values joined by “and” are separate entries in the source; they are usually repeats but may differ in a detail not shown here. Equal entries are not always repeated. The whole screen tested about 5,500 compounds, of which about 2,000 (36%) were called active. Roughly 18% stayed inconclusive and do not appear here. Cut-off read from the data, not from the text of the source: active = normalized growth mostly below about 0.91 (no sharp cut-off); inconclusive = no clear call, values can overlap the other calls; inactive = mostly above about 0.92. The list shows a part of the results.
Experiment: chemical genetic growth profiling, strain panel (AID 1159580);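 note: tested at 20 µM; growth read once vehicle control cultures reached saturation at 30 °C; 1 = growth at the plate median or of vehicle wells; lower values mean less growth of the strain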
Settings: growth OD

Measured: normalized growth

O=[N+]([O-])c1cc(O)c(O)c([N+](=O)[O-])c1
inactive: S. cerevisiae deletion strains, locus YJL187C, strain SWE1 (second series), active compounds read low 1.02 | S. cerevisiae deletion strains, locus YJL187C, strain SWE1, active compounds read low 1.01 | S. cerevisiae deletion strains, locus YJR075W, strain HOC1, active compounds read low 1.05 | S. cerevisiae deletion strains, locus YKL009W, strain mrt4, active compounds read low 1.01 | S. cerevisiae deletion strains, locus YKL068W, active compounds read low 0.974 | S. cerevisiae deletion strains, locus YKL085W, strain MDH1 (second series), active compounds read low 0.97 | S. cerevisiae deletion strains, locus YKL085W, strain MDH1, active compounds read low 0.97 | S. cerevisiae deletion strains, locus YKL160W, strain elf1, active compounds read low 1 | S. cerevisiae deletion strains, locus YKR001C, strain vps1, active compounds read low 1 | S. cerevisiae deletion strains, locus YKR026C, strain gcn3, active compounds read low 1.01 | S. cerevisiae deletion strains, locus YKR091W, strain srl3, active compounds read low 1.01 | S. cerevisiae deletion strains, locus YLL001W, strain dnm1, active compounds read low 1.01 | S. cerevisiae deletion strains, locus YLL026W, active compounds read low 0.999 | S. cerevisiae deletion strains, locus YLL041C, strain sdh2, active compounds read low 1.01 | S. cerevisiae deletion strains, locus YLR027C, strain aat2, active compounds read low 1.02 | S. cerevisiae deletion strains, locus YLR039C, strain RIC1, active compounds read low 0.958 | S. cerevisiae deletion strains, locus YLR058C, strain SHM2, active compounds read low 1.01 | S. cerevisiae deletion strains, locus YLR102C, strain apc9, active compounds read low 0.98 | S. cerevisiae deletion strains, locus YLR221C, strain rsa3, active compounds read low 1.06 | S. cerevisiae deletion strains, locus YLR258W, strain gsy2, active compounds read low 1.06 | S. cerevisiae deletion strains, locus YLR262C, strain YPT6 (second series), active compounds read low 0.996 | S. cerevisiae deletion strains, locus YLR262C, strain YPT6, active compounds read low 0.959 | S. cerevisiae deletion strains, locus YLR268W, strain sec22, active compounds read low 0.972 | S. cerevisiae deletion strains, locus YLR320W, strain mms22, active compounds read low 1.06 | S. cerevisiae deletion strains, locus YLR330W, strain CHS5, active compounds read low 1.01 | S. cerevisiae deletion strains, locus YLR342W, strain FKS1 (second series), active compounds read low 0.951 | S. cerevisiae deletion strains, locus YLR342W, strain FKS1, active compounds read low 1.01 | S. cerevisiae deletion strains, locus YLR357W, strain rsc2, active compounds read low 1.03 | S. cerevisiae deletion strains, locus YLR370C, strain arc18, active compounds read low 1.01 | S. cerevisiae deletion strains, locus YLR371W, strain rom2, active compounds read low 0.979 | S. cerevisiae deletion strains, locus YLR384C, strain iki3, active compounds read low 1.01 | S. cerevisiae deletion strains, locus YLR418C, strain cdc73, active compounds read low 0.908 | S. cerevisiae deletion strains, locus YML016C, strain PPZ1, active compounds read low 1.01 | S. cerevisiae deletion strains, locus YML032C, strain rad52, active compounds read low 1.01 | S. cerevisiae deletion strains, locus YML120C, strain ndi1, active compounds read low 1.03 | S. cerevisiae deletion strains, locus YML124C, strain tub3, active compounds read low 0.973 | S. cerevisiae deletion strains, locus YMR058W, strain fet3, active compounds read low 1.04 | S. cerevisiae deletion strains, locus YMR078C, strain ctf18, active compounds read low 0.985 | S. cerevisiae deletion strains, locus YMR125W, strain sto1, active compounds read low 1.01 | S. cerevisiae deletion strains, locus YMR129W, active compounds read low 1.01 | S. cerevisiae deletion strains, locus YMR205C, strain PFK2, active compounds read low 1.01 | S. cerevisiae deletion strains, locus YMR223W, strain ubp8, active compounds read low 0.971 | S. cerevisiae deletion strains, locus YMR231W, strain pep5, active compounds read low 1.02 | S. cerevisiae deletion strains, locus YMR263W, strain SAP30, active compounds read low 1.02 | S. cerevisiae deletion strains, locus YMR307W, strain GAS1, active compounds read low 0.97 and 1.01 | S. cerevisiae deletion strains, locus YNL067W, strain RPL9B, active compounds read low 1.02 | S. cerevisiae deletion strains, locus YNL071W, strain lat1, active compounds read low 1.02 | S. cerevisiae deletion strains, locus YNL153C, strain GIM3, active compounds read low 1.04 and 0.971 | S. cerevisiae deletion strains, locus YNL175C, strain NOP13, active compounds read low 0.976 | S. cerevisiae deletion strains, locus YNL197C, strain WHI3, active compounds read low 0.95 | S. cerevisiae deletion strains, locus YNL209W, strain ssb2, active compounds read low 1.02 | S. cerevisiae deletion strains, locus YNL224C, strain SQS1, active compounds read low 0.977 | S. cerevisiae deletion strains, locus YNL233W, strain BNI4, active compounds read low 1 | S. cerevisiae deletion strains, locus YNL248C, strain rpa49, active compounds read low 0.983 | S. cerevisiae deletion strains, locus YNL250W, strain rad50, active compounds read low 0.955 | S. cerevisiae deletion strains, locus YNL271C, strain bni1, active compounds read low 0.978 | S. cerevisiae deletion strains, locus YNL298W, strain CLA4, active compounds read low 0.994 | S. cerevisiae deletion strains, locus YNL307C, strain MCK1, active compounds read low 0.989 | S. cerevisiae deletion strains, locus YNL322C, strain KRE1 (second series), active compounds read low 1.02 | S. cerevisiae deletion strains, locus YNL322C, strain KRE1, active compounds read low 1 and 1.01 | S. cerevisiae deletion strains, locus YNR049C, strain mso1, active compounds read low 1 | S. cerevisiae deletion strains, locus YNR052C, strain pop2, active compounds read low 0.996 | S. cerevisiae deletion strains, locus YOL012C, strain htz1 1.22 | S. cerevisiae deletion strains, locus YOL147C, strain pex11, active compounds read low 0.981 | S. cerevisiae deletion strains, locus YOR001W, strain rrp6, active compounds read low 1.01 | S. cerevisiae deletion strains, locus YOR061W, strain CKA2, active compounds read low 1.01 | S. cerevisiae deletion strains, locus YOR069W, strain VPS5, active compounds read low 1 | S. cerevisiae deletion strains, locus YOR070C, strain gyp1, active compounds read low 1.03 | S. cerevisiae deletion strains, locus YOR080W, strain dia2, active compounds read low 1.02 | S. cerevisiae deletion strains, locus YOR083W, strain WHI5 (second series), active compounds read low 0.992 | S. cerevisiae deletion strains, locus YOR083W, strain WHI5, active compounds read low 1.01 | S. cerevisiae deletion strains, locus YOR106W, strain vam3, active compounds read low 0.983 | S. cerevisiae deletion strains, locus YOR136W, strain idh2, active compounds read low 0.981 | S. cerevisiae deletion strains, locus YOR144C, strain elg1, active compounds read low 0.979 | S. cerevisiae deletion strains, locus YOR184W, strain ser1, active compounds read low 0.985 | S. cerevisiae deletion strains, locus YOR265W, strain rbl2, active compounds read low 1.02 | S. cerevisiae deletion strains, locus YOR270C, strain vph1, active compounds read low 0.989 | S. cerevisiae deletion strains, locus YOR290C, strain snf2, active compounds read low 1.02 | S. cerevisiae deletion strains, locus YOR316C, strain cot1, active compounds read low 0.983 | S. cerevisiae deletion strains, locus YPL051W, strain arl3, active compounds read low 1.04 | S. cerevisiae deletion strains, locus YPL055C, strain LGE1, active compounds read low 1.01 and 1.06 | S. cerevisiae deletion strains, locus YPL078C, strain atp4, active compounds read low 0.992 | S. cerevisiae deletion strains, locus YPL106C, strain sse1, active compounds read low 1.07 | S. cerevisiae deletion strains, locus YPL240C, strain hsp82, active compounds read low 0.995 | S. cerevisiae deletion strains, locus YPR119W, strain clb2, active compounds read low 0.972 | S. cerevisiae deletion strains, locus YPR141C, strain kar3, active compounds read low 0.954 | S. cerevisiae deletion strains, locus YPR163C, strain tif3, active compounds read low 0.985 | S. cerevisiae deletion strains, locus YPR167C, strain met16, active compounds read low 0.971 | S. cerevisiae deletion strains, strain wtn01, active compounds read low 0.984 | S. cerevisiae strains, strain wild type, active compounds read low 1.01
